Assay results reported in PubChem BioAssay AID602405 (Broad Institute, 2012).
Screen size: about 360,000 compounds; about 350 (0.097%) were called active. Shown is part of a subset that was picked to be rich in actives. Values without a mark were called inactive. No stated cut-off is given here; in the data, active means inhibition above about 16% (passing the limit was not always enough); inconclusive means no clear call, values can overlap the other calls; inactive means below that.

The compounds below were run on UDP-N-acetylbacillosamine N-acetyltransferase PglD (Campylobacter jejuni) (assay: blockers of PglD enzyme activity – biochemical, DTNB colorimetric, single point, primary screen (AID 602405)). Details: purified PglD enzyme, DTNB colorimetric CoA detection; at 12.5 µM; hits give high values.
Compound `C[C@H](CO)N1C[C@H](C)[C@H](CN(C)C(=O)Oc2ccc3ccccc3c2)OCc2cnnn2CCCC1=O` has an inhibition of -0.0925%.
`CC(=CCOc1ccc2ccc(=O)oc2c1)C1=CC(=O)C(C)(C)O1` gave an inhibition of 2.27%.
`O=C(Cc1ccncc1)N1CCCCN2[C@@H](CO)[C@H](c3ccc(-c4ccncc4)cc3)[C@@H]2C1` was tested, and the inhibition was 18.4% (active).
`c1ccc2sc(C3CCCNC3)nc2c1` (stereo not given) was tested, and the inhibition was 3.32%.
Work on `COC(=O)[C@H]1[C@H](CO)[C@H]2Cn3c(cccc3=O)[C@H]2N1CC1CC1` yielded an inhibition of 3.33%.
Work on `COc1ccc(-c2ccc([C@H]3[C@H](CO)N4CCCCN(C(=O)Cc5ccncc5)C[C@@H]34)cc2)cc1` yielded an inhibition of 2.61%.
With `c1ccc2sc(N3CCNCC3)nc2c1` the inhibition was 53.7% (active).
With `C/C=C/c1ccc([C@H]2[C@H](CO)N3CCCCN(C(=O)Cc4ccncc4)C[C@@H]23)cc1` the inhibition was 4.91%.
With `COC(=O)[C@H]1[C@H](CO)[C@H]2Cn3c(ccc(-c4ccccc4F)c3=O)[C@@H]1N2C(=O)C1CCC1` the inhibition was -2.57%.
Compound `O=C(O)[C@H]1[C@H](CO)[C@H]2Cn3c(cccc3=O)[C@@H]1N2C(=O)c1ccccc1` has an inhibition of 3.27%.
